# Hits are enriched below; roughly 0.92% of the tested compounds scored in any of these assays.
# RecA intein inh = inhibitors of M. tuberculosis RecA intein splicing. cell-free RecA intein splicing, fluorescence. inhibition, % (concentration not given with the values). 0.75% of 290,000 active. AID 2221; in the data active means inhibition above about 30%; inconclusive means no clear call, values can overlap the other calls
# Mtb hypoxia rep = Mtb hypoxia fluorescent reporter inhibition. M. tuberculosis hypoxia-regulated fluorescent reporter, fluorescence. fluorescence inhibition, % (test concentration not listed). 0.1% of 300,000 active; in the data active means fluorescence inhibition mostly above about 23%, no sharp cut-off; inactive means mostly below about 17%
# Rv3671c inh = Rv3671c (M. tuberculosis) protease inhibition | AID 2606 | 0.048% of 320,000 active | inhibition, % at 5.96 µM; in the data active means inhibition above about 38%;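 further: extracellular domain of Rv3671c used as enzyme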
# Target sequence (P9WHR9 whole entry, looked up, the tested form may be a part): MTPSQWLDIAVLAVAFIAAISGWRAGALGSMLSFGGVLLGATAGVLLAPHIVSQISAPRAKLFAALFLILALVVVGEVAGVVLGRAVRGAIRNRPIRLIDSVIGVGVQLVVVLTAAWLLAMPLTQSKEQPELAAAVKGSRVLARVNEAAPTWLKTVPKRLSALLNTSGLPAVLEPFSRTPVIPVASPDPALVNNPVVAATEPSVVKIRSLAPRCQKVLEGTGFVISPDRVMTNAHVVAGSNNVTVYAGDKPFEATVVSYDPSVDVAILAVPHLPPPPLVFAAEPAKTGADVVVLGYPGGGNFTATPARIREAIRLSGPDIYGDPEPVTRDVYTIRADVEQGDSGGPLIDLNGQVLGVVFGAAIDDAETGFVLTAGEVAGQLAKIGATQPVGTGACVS
# Mtb UGM inh = Mtb UDP-galactopyranose mutase inhibition; P9WIQ1; purified UGM, fluorescence polarization probe displacement; inhibition, % at 10 µM; 0.06% of 320,000 active; AID 504406; in the data active means inhibition above about 10%, passing the limit was not always enough; inconclusive means no clear call, values can overlap the other calls
# FadD28 FP inh = M. tuberculosis FadD28 bisubstrate binding inhibition | inhibition, % at 12.5 µM | 0.22% of 360,000 active | FadD28 bisubstrate probe binding, fluorescence polarization; in the data active means inhibition above about 8.5%, passing the limit was not always enough; inconclusive means no clear call, values can overlap the other calls
# Mtb betalactam = beta-lactam sensitization of Mtb H37Rv. AID 434955. inhibition, % at 25 µM. M. tuberculosis H37Rv growth with meropenem, percent inhibition. 0.27% of 330,000 active;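 further: growth measured after seven days incubation then overnight dye step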
# GFP chromo cs = counter-screen GFP chromophore formation inhibition; AID 434968; cell-free GFP chromophore formation, fluorescence; shares compounds with RecA intein inh; EC50, µM; 83% of 2,100 active
# Hits are given with their value; – = inactive; ? = inconclusive; · = no result shown. Unless noted, how the calls were made is not given here.
SMILES,RecA intein inh,Mtb hypoxia rep,Rv3671c inh,Mtb UGM inh,FadD28 FP inh,Mtb betalactam,GFP chromo cs
O=C(CCCCl)NC1=NN(c2ccccc2)C(=O)C1,·,–,–,–,–,–,·
COc1ccccc1-n1c(SCC(=O)NCC2CCCO2)nc2c([nH]c3ccccc32)c1=O (stereo not drawn),–,–,–,–,–,?,·
CCOc1cc(CNc2ccc3cn[nH]c3c2)ccc1OC,77,–,–,–,–,–,12
Cc1[nH]n(-c2ccccc2)c(=O)c1C(C[N+](=O)[O-])c1ccc(Br)cc1 (stereo not drawn),77,·,–,–,–,–,17
Cc1nn(CC(=O)N2CCC(N3CCCCC3)CC2)c(=O)c2c1sc1ccccc12,–,–,–,–,–,–,·
N#CCc1c(C#N)c(N)nc(N2CCOCC2)c1C#N,–,–,–,–,–,–,·
CCOC(=O)Cc1c(C)nc2c(C#N)c[nH]n2c1=O,–,–,–,·,–,–,·
Cc1[nH][nH]c(=O)c1C(c1c(C)[nH][nH]c1=O)c1cn(Cc2ccccc2Cl)c2ccccc12,99,–,·,·,–,·,0.51
CCOC(=O)C1(CCOc2ccccc2)CCN(Cc2ccc(O)c(Cl)c2)CC1,43,–,·,–,–,–,–
CC1=Nc2cccc3cccc(c23)N1C,78,·,–,–,–,–,–
FC(F)(F)c1nnc(-c2ccccc2)nc1Sc1ccc(Cl)cc1,–,–,–,–,–,–,·
O=C(O)c1cccc(NS(=O)(=O)c2ccc3nnn(O)c3c2)c1,–,·,–,–,–,–,·
CC(CCc1ccccc1)NC(=O)COC(=O)c1cc(NS(=O)(=O)c2ccc(Cl)c([N+](=O)[O-])c2)ccc1O (stereo not drawn),38,–,–,–,–,–,–
CC(=O)c1cccc(NC(=O)CSc2ncc(C(=O)Nc3ccccc3)c(=O)n2C)c1,37,–,–,–,–,–,–
O=C(N/N=C/c1c(Cl)cccc1Cl)c1ccc(-n2cnnn2)cc1,·,·,–,–,–,–,·
N#CC1=C(N)Oc2n[nH]c(-c3ccccc3)c2C12C(=O)Nc1ccccc12 (stereo not drawn),–,–,–,–,–,–,·
Cc1ccc(C(=O)C(OC(=O)CN2C(=O)c3ccccc3C2=O)c2ccccc2)cc1C (stereo not drawn),31,–,–,–,–,–,–
CCOc1ccc2c(c1)-c1c(ssc1=S)C(C)(C)N2,51,–,–,–,–,–,12
CC(C)C[C@H]1C(=O)N2CCCC2[C@]2(O)O[C@](NC(=O)[C@@H]3C=C4c5cccc6[nH]cc(c56)CC4N(C)C3)(C(C)C)C(=O)N12 (stereo partly drawn),?,·,–,–,–,–,·
Cc1ccc2occ(C=NNC(=O)c3ccc(O)cc3)c(=O)c2c1,·,–,·,·,·,·,·
Nc1ccc2c(O)cc(S(=O)(=O)O)cc2c1,·,–,·,·,–,·,·
Fc1ccc2[nH]c3c(Cl)ncnc3c2c1,–,–,–,–,–,–,·
C/C(CC(=O)Nc1cc(C)ccn1)=N\NC(=O)c1ccccc1C,50,·,–,–,–,–,34
O=C(CCl)Nc1cccc(Oc2ccccc2)c1,65,–,–,–,–,–,35
C=CCn1c(-c2cccnc2Cl)nc2ccccc21,85,–,–,–,–,–,–
SMILES,RecA intein inh,Mtb hypoxia rep,Rv3671c inh,Mtb UGM inh,FadD28 FP inh,Mtb betalactam,GFP chromo cs
CCCC(=O)OCCNc1cc(SCCC(=O)OC)c2nonc2c1[N+](=O)[O-],39,·,–,–,–,–,18
O=[N+]([O-])c1ccc(Oc2cccc(Br)c2)c2ccncc12,53,·,–,–,–,–,17
COc1ccc(OC)c(NC(=O)CNC(=O)Cn2cnc3sc(C)cc3c2=O)c1,–,–,–,–,–,–,·
Cc1cc(C)nc(N2N=C(C(C)(C)C)CC2=O)n1,40,–,–,–,–,–,34
COc1ccc(CNC(=O)C(=O)NCC(c2ccco2)N2CCOCC2)cc1 (stereo not drawn),–,–,–,–,–,–,·
CC(=O)NC1=NN(c2ccccc2)C(=O)C1,82,–,–,–,–,–,36
COc1ccc(NC(=O)C2CCN(C(=O)C3CC(=O)N(c4ccc(C)cc4)C3)CC2)c(OC)c1 (stereo not drawn),–,–,–,–,–,–,·
CSc1nnc(NC(=O)c2nc(S(=O)(=O)Cc3ccccc3)ncc2Cl)s1,72,·,–,–,–,–,30
CNC[C@H]1Oc2c(NS(=O)(=O)c3ccc(OC)cc3)cccc2C(=O)N([C@H](C)CO)C[C@@H]1C,·,–,–,·,–,–,·
CCN(CC)CCNC(=O)c1ccc2c(c1NCCO)C(=O)c1ccccc1C2=O,78,–,–,–,–,–,6.9
CCCCCc1cc(=O)oc2c(C(CCN3CCCC(C)C3)c3ccc(OC)cc3)c(OC)cc(OC)c12 (stereo not drawn),37,·,–,–,–,–,18
CSc1nnc(NC(=O)C23CC4CC(CC(C4)C2)C3)s1,–,–,–,–,–,–,–
CCN(Cc1ccccc1)S(=O)(=O)c1ccc(C(=O)N(CCCN(C)C)c2nc3cc(C)cc(C)c3s2)cc1,31,·,–,–,–,–,–
COc1cccc(C(=O)NN=C(C)c2cccc(NC(=O)c3ccc(F)cc3)c2)c1OC,·,–,·,·,·,·,·
O=C1C(Cl)=C(N2CCOCC2)C(=O)N1c1ccccc1Cl,86,–,–,–,–,–,5.6
CCN1CCN(C2=C(Cl)C(=O)N(Cc3ccccc3)C2=O)CC1,·,–,–,–,–,–,·
COc1ccc(CCN2CC(C(=O)NCCN3CCCC3=O)CCC2=O)cc1 (stereo not drawn),–,–,–,–,–,–,·
CCC(CC)C(=O)NCc1ccc2c(c1)cc(C)n2C,31,–,–,–,–,–,–
O=C(Oc1cccnc1)c1ccco1,–,–,–,–,–,–,·
COc1cccc(C(CC(=O)O)NS(=O)(=O)c2ccc3c(c2)N(C(C)=O)CC(C)O3)c1 (stereo not drawn),–,–,–,–,–,–,·
COc1ccc(-c2c(=O)n(OC)c3ccccc3[n+]2[O-])cc1OC,42,–,–,–,–,–,–
COc1ccc(Cn2c(O)c(C=Nc3ccc(C)cc3)c3ccccc3c2=O)cc1,–,–,–,–,–,–,·
N#CCOc1ccccc1CNC[C@H]1O[C@@H](n2cnc(C(N)=O)n2)[C@H](O)[C@@H]1O,·,·,·,·,–,·,·
Cc1ccc(NC(=O)COc2cccnc2[N+](=O)[O-])cc1S(=O)(=O)N1CCCCC1,–,–,–,–,–,–,·
O=C(Nc1nnc(C2CC2)s1)c1cccc(S(=O)(=O)N2CCc3ccccc32)c1,–,·,–,–,–,–,·
Cc1ccc(CN=Cc2[nH]c3ccc(Br)c(Cl)c3c2O)cc1,75,–,–,–,–,–,4.8
O=[N+]([O-])c1ccc(Oc2ccc(F)cc2)c2ccncc12,67,·,–,–,–,–,32
O=C1C=C(Nc2ccc(O)cc2)C(=O)c2ccccc21,72.5,–,–,–,–,–,3.65
Nc1ccc2nn(-c3ccccc3)nc2c1,·,–,·,·,–,·,·

# High-throughput results as filed in PubChem BioAssay.
